According to PubChem BioAssay AID1566 (Sanford-Burnham Center for Chemical Genomics, 2009):
Out of some 290,000 compounds screened, about 1,800 (0.62%) were called active. No stated cut-off is given here; in the data, active means inhibition above about 50%; inactive means the rest. For the sample, actives were picked, then their nearest neighbours and some compounds at random.

Assay: inhibition of NOD2-driven NF-kB reporter – cell-based, luminescence, uHTS, HEK293 (AID 1566)
Details: HEK293 NOD2/NF-kB luciferase reporter, at 4 µM, active compounds read high

Compound	inhibition
Cc1n(Cc2ccccc2)c2ccccc2[n+]1Cc1ccccc1	22% (inactive)
CC(C)C(=O)OCc1cn(-c2ccc(Cl)c(Cl)c2)nn1	10.3% (inactive)
CC(=O)N1N=C(c2ccco2)CC1c1cccs1 (stereo not drawn)	-8.2% (inactive)
O=C(NNc1ccc(F)cc1)c1c(F)cccc1Cl	-2.7% (inactive)
COc1ccc(/C=C2\CC/C(=C\c3ccc(OC)cc3OC)C2=O)c(OC)c1	-4.6% (inactive)
Cc1ccc(S(=O)(=O)NCc2ccc(C(=O)N3CCN(c4ccccc4)CC3)cc2)cc1	12.6% (inactive)
COc1ccccc1N1CCN(C(=O)CCNS(=O)(=O)c2cc(Br)cnc2N)CC1	21% (inactive)
CC(C)c1ccc(C(C)NCCS(=O)(=O)c2ccc(Cl)cc2)cc1 (stereo not drawn)	14.9% (inactive)
Cc1oc2c(C)c3oc(=O)c(CCC(=O)NCCCCCC(=O)O)c(C)c3cc2c1C	18.8% (inactive)
CC(=O)N/C(N)=N/c1nc2cc(C)ccc2o1	-93.3% (inactive)
NS(=O)(=O)c1ccc(NC(=O)COC(=O)CCc2ccc(S(=O)(=O)N3CCOCC3)cc2)cc1	-3% (inactive)
COc1ccccc1/C=C/C(=O)c1ccccc1	-52.6% (inactive)
CCOc1ccc(/C=N/n2c(C)nnc2C)cc1OC	8% (inactive)
O=C(CCn1cccc1)NCc1ccc(Cl)cc1	5.1% (inactive)
Oc1ccc(-c2nc3ccccc3s2)cc1	-198% (inactive)
CCOCCCNC(=O)/C(C#N)=C/c1ccc(C(=O)OC)cc1	15.4% (inactive)
Cc1cc(/C=C2\SC(=S)NC2=O)c(C)n1-c1cccc(O)c1	-226% (inactive)
Cc1cc(C)c(S(=O)(=O)N2CCCOC2CNC(=O)C(=O)NCc2ccco2)c(C)c1 (stereo not drawn)	15% (inactive)
COC(=O)c1ccc(OCC2c3cc(OC)c(OC)cc3CCN2C(C)=O)cc1 (stereo not drawn)	6.9% (inactive)
Cc1ccccc1NS(=O)(=O)c1cc(OCC(N)=O)c(C)cc1Cl	0.2% (inactive)
CCCc1cc(C(=O)Nc2ccc(C(=O)c3ccc(F)cc3)cc2)n(C)n1	18.5% (inactive)
CCc1n(CC(O)COCC2CC=CCC2)c2ccccc2[n+]1C (stereo not drawn)	55.3% (active)
COc1ccc(-c2nc(CSCC(=O)NCc3ccco3)c(C)o2)cc1	-2% (inactive)
O=C(O)COc1ccccc1/C=N/NC(=O)CSc1nc2ccccc2s1	-0.7% (inactive)

Compound	inhibition
CCCc1nc2ccccc2c(=O)n1CCc1ccccc1	-5.9% (inactive)
CCCNC(=O)c1cc(S(=O)(=O)N2CCc3ccccc32)cn1C	52.1% (active)
CCCCc1oc2ccccc2c1C(=O)c1cc(I)c(OCCN(CC)CC)c(I)c1	14.9% (inactive)
CCN(CC)CCNC(=O)c1cc(S(=O)(=O)N2CCc3ccccc32)cn1C	27.1% (inactive)
CCCCCn1ccc(=N)cc1	31.1% (inactive)
CCC(=O)c1ccc(O)c(CC=C(C)C)c1	54.6% (active)
COc1cc(C(=O)N[C@H](C(=O)NC(C)C23CC4CC(CC(C4)C2)C3)C(C)C)cc(OC)c1OC (stereo partly drawn)	4% (inactive)
O=c1[nH]c(SCc2ccccc2F)nc2ccccc12	8.9% (inactive)
CC(C)CNC(=O)CN(c1ccccc1)S(=O)(=O)c1ccccc1[N+](=O)[O-]	-10.6% (inactive)
CCOc1ccc(/C=C/C(=O)Nc2ccc3[nH]c(=O)[nH]c3c2)cc1	6.2% (inactive)
Cc1ccc(C(=O)OCc2cc3ccccc3[nH]c2=O)cc1	3.6% (inactive)
c1ccc(-c2ccccc2OCCCN2CCOCC2)cc1	-29.3% (inactive)
COc1ccccc1CNC(=O)C1CC(c2c(Cl)cccc2Cl)=NO1 (stereo not drawn)	8.6% (inactive)
Cc1nc(SCC(=O)N2CCCc3ccccc32)c2oc3ccccc3c2n1	-6.5% (inactive)
CCC(=O)Nc1cc2nn(-c3ccccc3)nc2cc1Cl	-189% (inactive)
Cc1ccc(S(=O)(=O)NCCNC(=O)c2ccccc2)cc1	-8% (inactive)
Clc1ccc(Nc2nc(N3CCOCC3)nc(N3CCOCC3)n2)cc1Cl	8.7% (inactive)
CC(C)(C)c1ccc(C(=O)Nc2ccc(CC(=O)O)cc2)o1	71.6% (active)
CC(Oc1ccccc1)C(=O)NC1=NCCS1 (stereo not drawn)	-34.9% (inactive)
CC(OC(=O)Cc1ccc(Cl)cc1)C(=O)NCCC1=CCCCC1 (stereo not drawn)	17.9% (inactive)
COc1cc(NC(C)=O)ccc1-c1cc2ccccc2oc1=O	-3.4% (inactive)
COc1ccc(NC(=O)COC(=O)C2CC(=O)N(c3ccc(OC(C)C)cc3)C2)cc1 (stereo not drawn)	6.7% (inactive)
CCOC(=O)Cc1csc(NS(=O)(=O)c2cc(Cl)ccc2Cl)n1	-18.2% (inactive)
O=C(Nc1ccccc1)c1cccc(N2C(=O)C3C4C=CC(C5CC45)C3C2=O)c1 (stereo not drawn)	31.7% (inactive)

Compound	inhibition
Cc1ccc(Cn2c(SC3CCOC3=O)nc3ccccc3c2=O)cc1 (stereo not drawn)	-3.1% (inactive)
Cc1cc(=O)[nH]c(SCc2ccc(Cl)cc2Cl)n1	4.6% (inactive)
Cc1ccc2[nH]c3c(N4CCN(Cc5ccc6c(c5)OCO6)CC4)ncnc3c2c1	49.8% (inactive)
Fc1ccccc1CNc1ncnc2sccc12	56.7% (active)
Cc1ccccc1S(=O)(=O)Oc1cccc2c(O)cccc12	1.5% (inactive)
Cc1[nH]c2ccc(C(=O)N3CCCCC3)cc2c1C	-56% (inactive)
O=C(O)CSc1cc(NS(=O)(=O)c2cccc([N+](=O)[O-])c2)c2ccccc2c1O	16.9% (inactive)
Cc1cc(Cl)ccc1OCC(=O)Nc1ccncc1	39.3% (inactive)
Cc1ccc(C(=O)N/C(=C\c2ccc(-c3ccccc3[N+](=O)[O-])o2)C(=O)NCCCN(C)C)cc1	49.4% (inactive)
CC1CCN(C(=O)Cn2c(=O)oc3ccccc32)CC1	-2.3% (inactive)
CCCn1c(SCC(=O)NC2CCCCC2)nnc1-c1ccccn1	22.2% (inactive)
O=C1OCC2=C1C(c1ccccc1)CC(=O)N2c1ccc(F)cc1 (stereo not drawn)	-3.1% (inactive)
O=C(Nc1ccccc1)C1COc2ccccc2O1 (stereo not drawn)	-18.8% (inactive)
CC1=CC(=C2C(=O)c3ccccc3C2=O)C=C(C)N1C	-61.9% (inactive)
Fc1cccc(NC(=S)NCCc2ccccc2)c1	10% (inactive)
CCCCC(CC)CNC(=O)c1cc2ccccc2c(=O)o1 (stereo not drawn)	9.7% (inactive)
CCCSc1nnc(CSc2nc3ccccc3s2)n1-c1ccccc1	2.7% (inactive)
Cc1cccc(-n2c(C)cc(C=C3C(=O)c4ccccc4C3=O)c2C)c1	57.4% (active)
Cc1cccc(-n2ncc3c(N(C)C4CCCCC4)ncnc32)c1	72.3% (active)
Cc1ccn2cc(C(=O)N3CCCC(Nc4ccc(F)cc4)C3)nc2c1 (stereo not drawn)	-9.3% (inactive)
CCc1ccccc1NC(=O)CN(C)C(=O)CN1C(=O)NC2(CCCCCC2)C1=O	9.4% (inactive)
CCN(CC)c1ccc(/C=N/Nc2nc3ccccc3[nH]2)c(O)c1	-63.5% (inactive)
CC1CCN(C(=O)c2ccc(CS(=O)(=O)Cc3ccccc3)cc2)CC1	12.8% (inactive)
COC(=O)c1sc(S(=O)(=O)N2CCC(C(=O)O)CC2)c(C(=O)OC)c1C	-0.8% (inactive)

Compound	inhibition
CC(C)=C(NC(=O)c1ccccc1)C(=O)NCc1ccccc1	-7% (inactive)
CCCN1C2CCCC1CC(NC(=O)C1CCCCC1)C2 (stereo not drawn)	-3.5% (inactive)
Cc1cccc(Oc2ccc(N)cc2)c1	-4% (inactive)
O=C1C=C(c2cccs2)C[C@H](c2ccccc2)[C@H]1n1nnc([N+](=O)[O-])n1	21.7% (inactive)
COc1ccccc1NC(=O)CSC1=NC(=O)C(Cc2ccccc2)C(=O)N1 (stereo not drawn)	-3% (inactive)
C=CCn1c(CSCc2ccccc2)nnc1SCC(=O)N1CCN(c2ccccc2)CC1	0.4% (inactive)
C=CCc1cccc(/C=N/NC(=O)CNc2ccccc2)c1O	17.2% (inactive)
CC(C)Cc1nc(N2CCN(C(=O)c3ccco3)CC2)c(C#N)c2c1CCCC2	23.8% (inactive)
O=C(CC(Nc1ccc(Cl)cc1)C(=O)O)c1ccccc1 (stereo not drawn)	20.4% (inactive)
COc1ccccc1CCNC(=O)Nc1cccc([N+](=O)[O-])c1	13.6% (inactive)
OC1(c2cccnc2)CCN(Cc2nnnn2C2CCCCC2)CC1	19.2% (inactive)
COc1ccc(N=Cc2cc(Cc3ccccc3Cl)cc([N+](=O)[O-])c2O)cc1OC	-10.2% (inactive)
Cn1c(=O)c2c(nc(CN3CCN(c4ccccc4F)CC3)n2CCN2CCOCC2)n(C)c1=O	9% (inactive)
CSc1ncccc1C(=O)OCC(=O)c1cc(C)n(CC2CCCO2)c1C (stereo not drawn)	5.9% (inactive)
CC1=NN(C(=O)Cn2ccc([N+](=O)[O-])n2)C(O)(C(F)(F)F)C1 (stereo not drawn)	12.1% (inactive)
CC(C)OC(=O)Nc1ccc(Oc2c(F)c(F)c(F)c(F)c2F)cc1	-5.3% (inactive)
COc1ccc(N(C)C(=O)c2cnc(N3CCN(c4ncccn4)CC3)c3ccccc23)cc1	14.7% (inactive)
CCN(CC)S(=O)(=O)c1cccc(C(=O)Nc2nnc(C)s2)c1	10.5% (inactive)
O=C1CCCN1CCC1CCN(C(=S)Nc2ccc(F)cc2)CC1	1.1% (inactive)
O=C(CNC(=S)N(CCCN1CCOCC1)Cc1cccs1)N1CCCCCC1	-0.9% (inactive)
OCCNc1ncnc2ccc(Br)cc12	23% (inactive)
